# From PubChem
# Six1-Eya2 blk – blocks human Six1 binding to Eya2. AID 651725. 0.56% of 360,000 active. activity change, % (concentration not given with the values). Q15475+O00167. AlphaScreen GST-Six1/His-Eya2 binding, biochemical; stronger effect = lower value
#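 GST-Six1 + His-Eya2 (5X stock: 250/500 nM); Tris pH 8.0, 300 mM NaCl, 0.05% BSA, 0.02% Tween 20; GSH donor/Ni acceptor beads; 1 h 37 °C dark; AlphaScreen readout.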
# CCT modulator – changes cytosolic chaperonin activity | AID 651819 | 0.3% of 360,000 active | purified chaperonin ATPase assay, HTRF ADP detection, 30 min | activity change, % (test concentration not listed), hits read low; in the data active = activity change below about -30%
#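 TRiC (40 or 20 nM final, by batch activity) in 30 mM Tris pH 7.4, 100 mM KCl, 5 mM MgCl2, 1 mM DTT was treated with compound at 76 uM single dose, then 10 uM ATP, 30 min at 37 °C. ADP was read by HTRF Transcreener.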
# Eya2 inh – blocks the phosphatase activity of human Eya2; O00167; recombinant Eya2, OMFP fluorescence dephosphorylation (OMFP is methylfluorescein phosphate); Potency, µM (titrated, usually from 76.9 µM), for inactives: at the highest dose activity, negative = inhibition, hits mostly inhibitors; 0.006% of 330,000 active; active = well fitted inhibition curve with a large enough effect; inconclusive = small, poorly fitted or top-dose-only effect, or effect the other way; note: potency is the fitted concentration of half-maximal effect
#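 Eya2 protein (added as 0.2 uM solution) was preincubated with compound for 10 min at ambient temperature in 50 mM HEPES pH 7.5, 50 mM NaCl, 5 uM MgCl2, 0.05% BSA, 1 mM DTT. OMFP (added at 50 uM) then reacted 10 min; fluorescence read at 485/525 nm.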
# CtBP-E1A blk – blocks the CtBP interaction with E1A; AlphaScreen GST-E1A/His-CtBP binding, 1536-well; stronger effect = lower value; activity change, % (concentration not given with the values); 0.49% of 340,000 active; AID 651724
#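 Protein mix (5X: 125 nM each GST-E1A, His-CtBP) was incubated with pinned compound 2 h at 37 deg C in dark, in 50 mM Tris pH 8.0 buffer with 300 mM NaCl. Glutathione donor and nickel acceptor beads followed; AlphaScreen signal read after 1 h.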
# PI4K2A block – blocks human PI4K2A kinase activity. purified PI4K2A, ADP-Glo luminescence, 1 h; stronger effect = lower value. 0.13% of 420,000 active. AID 1346378. activity change, negative = inhibition, % at 76.9 µM; in the data active = activity change below about -50%; inconclusive = mostly about -30% to -49%;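 note: -100% = wells without enzyme as full effect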
# Target sequence (Q9BTU6 whole entry, looked up): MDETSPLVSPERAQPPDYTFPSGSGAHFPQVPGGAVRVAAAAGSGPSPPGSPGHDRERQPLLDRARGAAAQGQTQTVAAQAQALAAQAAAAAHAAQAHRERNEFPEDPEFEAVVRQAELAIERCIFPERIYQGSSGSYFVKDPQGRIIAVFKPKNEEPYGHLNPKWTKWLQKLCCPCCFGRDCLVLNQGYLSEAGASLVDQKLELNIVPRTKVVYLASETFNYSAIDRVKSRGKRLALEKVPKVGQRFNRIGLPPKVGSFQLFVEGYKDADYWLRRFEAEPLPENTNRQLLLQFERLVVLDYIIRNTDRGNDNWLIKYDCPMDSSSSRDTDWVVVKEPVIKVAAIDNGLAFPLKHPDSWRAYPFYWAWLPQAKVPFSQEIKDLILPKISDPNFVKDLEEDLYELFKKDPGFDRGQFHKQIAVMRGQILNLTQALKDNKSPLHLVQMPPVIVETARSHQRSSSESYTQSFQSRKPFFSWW
#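 In this quantitative HTS, ADP production by PI4K2A was quantified luminescently after 1 h at ambient temperature; 100 microM adenosine served as plate-quality control.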
# * = called active by the depositor; ? = inconclusive; . = no result given. Shown are actives, neighbours in structure and some others; about 0.97% of the full set was active somewhere. Cut-off read from the data, not from the text of the source, unless noted: active = activity change below about -65%; inconclusive = mostly about -30% to -63%; inactive = weaker than that. Unless noted, % is set by controls: 0 for no effect and ±100 for the full control effect.
SMILES,Six1-Eya2 blk,CCT modulator,Eya2 inh,CtBP-E1A blk,PI4K2A block
O=C(Nc1ccc(C(O)(C(F)(F)F)C(F)(F)F)cc1)c1ccc(Cl)cc1,.,.,.,.,-2
Oc1ccccc1C=NNC(=S)NN=Cc1ccccc1O,-81*,-1,.,-95*,5
O=c1c(CO)cc(CO)cc(CO)c1O,-90*,0,-8%,.,0
CC(=NNC(=S)N1CC2CCC(CC2)C1)c1cccc(C)n1,-88*,0,.,-16,3
O=c1[nH]c(=O)c2nnc(N/N=C/c3ccccc3F)nc2[nH]1,-19,0,3%,?,0
COCc1cc(=O)[nH]c(Nc2nc3ccc(C)cc3o2)n1,-84*,0,0%,-87*,-2
O=S(=O)(c1ccc(Cl)cc1)N1CCN(Cc2ccc(O)c3ncccc23)CC1,-92*,-3,-5%,2,3
Cc1cccc(OCC(O)CNC(C)(C)C)c1C (configuration not stated),.,.,.,.,-1
CCCCCn1c(=N)n(CC(O)COc2cccc(C)c2)c2ccccc21 (configuration not stated),.,.,.,.,0
Cc1csc2nc(O)c(C(=O)NC3CCCCCC3)c(=O)n12,5,-35*,-3%,0,-2
O=C(C[n+]1ccccc1)N/N=C/c1cc(Br)ccc1O,-88*,-4,11%,0,4
O=C(O)[C@H](O)[C@@H](O)[C@H](O[C@@H]1O[C@H](CO)[C@H](O)[C@H](O)[C@H]1O)[C@H](O)CO,.,.,.,.,-4
C=CCn1cc(CN2CCC(C(=O)Nc3ccc(Oc4cccnc4)cc3)CC2)c(C)n1,-2,-31*,2%,0,9
OCCC1CN(Cc2cc(F)ccc2-n2cccn2)CCN1C1CCCC1 (configuration not stated),2,-30*,5%,3,1
Cc1cc2c(cc1CC(=O)c1sccc1S(=O)(=O)Nc1onc(C)c1Cl)OCO2,.,.,.,.,-1
Cn1c(-c2ccccc2)cnc1N,?,1,0%,?,1
Cc1ccc(/C=N/Nc2cn[nH]c(=O)n2)o1,?,0,6%,-68*,-27
NC(=S)NN=Cc1nccc2ccccc12,-81*,-7,.,-94*,-24
COC(=O)COc1ccc(/C=N/NC(=O)c2ccc(N(Cc3ccccc3)S(C)(=O)=O)cc2)cc1,-75*,1,-2%,-79*,2
Oc1ccc2ccccc2c1CNc1ccccc1,4,-4,.,-2,-4
Cc1ccnc(NC(c2cc(C)ccc2O)c2ccc3cccnc3c2O)c1 (configuration not stated),.,.,.,.,-6
CC1C=CC=CC=CC=CC=CC=CC=CC(OC2OC(C)C(O)C(N)C2O)CC2OC(O)(CC(O)CC(O)C(O)CCC(O)CC(O)CC(=O)OC(C)C(C)C1O)CC(O)C2C(=O)O (configuration not stated),-75*,-1,.,0,?
Cc1nc2c(C(=O)NCCc3ccc(Cl)cc3)c[nH]n2c(=O)c1Cc1ccc(Cl)cc1,.,.,.,.,4
O=C(O)C1CCC1,.,.,.,.,2
COc1ccc(-c2nnc3c4ccccc4c(C)nn23)cc1S(=O)(=O)N1CCN(CCO)CC1,-71*,0,-5%,-82*,-14
SMILES,Six1-Eya2 blk,CCT modulator,Eya2 inh,CtBP-E1A blk,PI4K2A block
Cc1ccc(C(=O)n2ccc3ccc(-c4ccc5ccn(Cc6ccccc6)c5c4)cc32)cc1,.,.,.,.,-6
Cc1ccc(-n2nc(-c3ccccc3)c3cnc4cc5c(cc4c32)OCO5)cc1C,.,.,.,.,3
O=C(c1ccc([N+](=O)[O-])cc1)N1CCN(c2ccc(Nc3ccccc3)nn2)CC1,.,.,.,.,5
CN(C)CCOC1=Cc2ccccc2Sc2ccc(Cl)cc21,.,.,.,.,-1
Cc1cc(C)c(S(=O)(=O)Nc2cc(SCC(=O)O)c(O)c3ccccc23)cc1C,-17,-1,16%,-20,?
Cc1cc(C)c(S(=O)(=O)/N=C2/C=C(SCC(=O)O)C(=O)c3ccccc32)cc1C,-22,0,-9%,-22,-53*
O=C(c1ccc(-c2nc3ccccc3s2)s1)N1CCOCC1,6,0,2%,4,-66*
CC1c2ccccc2CN1NC(=O)c1ccc(Cl)c(S(N)(=O)=O)c1 (configuration not stated),.,.,.,.,1
CCc1ccc(NC(=O)CC2C(=O)N(c3ccc(Cl)cc3)C(=O)N2Cc2cccs2)cc1 (configuration not stated),.,.,.,.,-2
CCOC(=O)c1cc2c(=O)n3ccccc3nc2n(CC2CCCO2)c1=NC(=O)c1cc(C)cc(C)c1 (configuration not stated),.,.,.,.,3
CCN(CC)CCCNC(=O)c1nn(-c2cccc(OC)c2)c(=O)c2ccccc12,-8,-76*,1%,-1,3
COCCCNC(=S)N/N=C/c1ccc(O)cc1O,-90*,-1,-3%,-93*,-3
CN(C)c1ccc(N=Nc2ccccc2C(=O)OCC(=O)Nc2ccccc2C(F)(F)F)cc1,-71*,-6,-2%,-29,-6
Cc1ccc(-c2nn3c(C)nnc3c3ccccc23)cc1S(=O)(=O)N1CCN(CCO)CC1,-26,1,-2%,-28,-1
CCOC(=O)C1=C(C)c2ccccc2N(C(=O)OC)C1(C)C(=O)OCC (configuration not stated),-17,-1,-1%,-11,-19
O=C(Nc1nc2ccccc2[nH]1)c1ccc(Cl)c(S(=O)(=O)N2CCCC2)c1,?,-1,0%,-73*,1
Cc1ccc(S(=O)(=O)CCc2nnc(NC(=O)c3ccccn3)s2)cc1,-90*,-4,16%,-92*,-20
COc1cc([N+](=O)[O-])cc(/C=N/NC(=O)Cn2nc(C)cc2C)c1O,-91*,0,-22%,?,0
O=C(O)c1cc(S(=O)(=O)Nc2ccc3oc(=O)sc3c2)ccc1O,-9,0,6%,-9,-68*
CCOc1cccc(/C=N/NC(=S)Nc2cc(S(=O)(=O)N3CCOCC3)ccc2N2CCOCC2)c1O,-87*,-1,-1%,-97*,3
N#Cc1c(N2CCN(c3ccc(F)cc3)CC2)nc(N)c2c(N)nc3c(c12)CC(=O)N3C1CC1,-82*,1,0%,-78*,-2
O=C(COc1cccc2cccnc12)N/N=C/c1ccccc1O,-18,-1,-5%,-25,1
COc1ccc(C)cc1S(=O)(=O)N(CC(=O)O)c1ccc(F)cc1,-9,-33*,.,0,6
C[C@@H](C(=O)Nc1nc(-c2ccccn2)cs1)N1C(=O)C2CCCCC2C1=O (some centres not stated),-90*,0,5%,-90*,-8
COc1ccccc1NC(=O)CSc1nn2c(=O)c(C)nnc2s1,?,0,4%,-82*,-2
